Reference: PubChem BioAssay
Where “and” joins values, the source holds several entries; their conditions need not be identical. Equal values may be shown once. Calls of active or inactive are those of the source.

How the values were obtained:
[1] = optical density shifts of acrAB sulA E. coli – strain DRC41, OD650, 48 h, E. coli filamentation inducer project, primary screen (AID 1152); details: higher = more signal, called active from +8 up or from −8 down;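 note: E. coli MC1000 strain DRC41 lacking acrAB efflux pump and sulA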
[2] = probe aLefty1 binding on compound microarray – biochemical, small-molecule microarray, 635/667 nm fluorescence, primary screen (AID 1153); details: higher = more signal;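 note: score merges spot fluorescence with signal-to-noise ratio from the scanned slide images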
[3] = plasmodial surface anion channel blockers, osmotic lysis – cell-based, P. falciparum Indochina, OD700, 1 h, primary screen (AID 1154); details: P. falciparum Indochina infected RBC osmotic lysis, higher = more signal, called active from +8 up or from −8 down
[4] = plasmodial surface anion channel blockers, osmotic lysis – cell-based, P. falciparum Indochina, OD700, 2 h, primary screen (AID 1155);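 note: lysis reports solute entry through the parasite surface anion channel PSAC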; details: P. falciparum Indochina infected erythrocytes, higher = more signal, called active from +8 up or from −8 down
[5] = changes in parasitized red cell lysis, either direction – P. falciparum Indochina, OD700, 3 h, PSAC antagonist project, primary screen (AID 1156); details: P. falciparum-infected erythrocytes, osmotic lysis, higher = more signal, called active from +8 up or from −8 down
[6] = plasmodial surface anion channel blockers, osmotic lysis – cell-based, P. falciparum Indochina, OD700, 18 h, primary screen (AID 1157); details: P. falciparum Indochina infected erythrocytes, osmotic lysis OD700, 18 h; higher = more signal, called active from +8 up or from −8 down
[7] = S6 kinase pathway phospho-S6 level changes – cell-based, A549, cytoblot, luminescence, serum-stimulated, primary screen (AID 1158); details: 5 h, higher = more signal;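 note: serum-stimulated A549 lung adenocarcinoma cells; signal is phosphorylated S6 detected by cytoblot immunostaining with HRP secondary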
[8] = target: NADPH oxidase 2 (Homo sapiens) (UniProt P04839); assay: compounds shifting NOX2 Amplex Red fluorescence – cell-based, HEK293-NOX2, PMA-stimulated, NOX inhibitor project, primary screen (AID 1159); details: 45 min, higher = more signal, called active from +8 up or from −8 down; note: test concentration not given here
Chain of NADPH oxidase 2 (Homo sapiens) (P04839 whole entry, looked up): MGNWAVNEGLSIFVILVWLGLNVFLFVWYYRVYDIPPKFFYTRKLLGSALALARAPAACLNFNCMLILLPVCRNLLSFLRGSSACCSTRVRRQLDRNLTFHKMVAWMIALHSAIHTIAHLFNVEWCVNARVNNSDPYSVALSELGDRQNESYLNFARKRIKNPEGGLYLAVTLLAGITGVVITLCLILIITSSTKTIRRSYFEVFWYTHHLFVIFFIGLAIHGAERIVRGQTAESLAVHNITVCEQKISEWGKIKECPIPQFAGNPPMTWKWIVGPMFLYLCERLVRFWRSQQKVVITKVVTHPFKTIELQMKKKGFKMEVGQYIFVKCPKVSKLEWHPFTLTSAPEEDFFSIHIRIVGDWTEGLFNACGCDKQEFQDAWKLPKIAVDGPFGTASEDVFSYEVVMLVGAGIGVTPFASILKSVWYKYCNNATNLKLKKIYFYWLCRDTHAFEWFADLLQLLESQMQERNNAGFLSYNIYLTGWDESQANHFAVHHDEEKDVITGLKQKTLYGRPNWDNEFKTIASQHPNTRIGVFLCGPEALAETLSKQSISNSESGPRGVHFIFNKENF

[9] = target: NADPH oxidase 4 (Homo sapiens) (UniProt Q9NPH5); assay: compounds shifting NOX4 Amplex Red fluorescence – cell-based, HEK293-NOX4, tetracycline-induced, NOX inhibitor project, primary screen (AID 1160); details: HEK293-NOX4, Amplex Red H2O2 fluorescence, 45 min; higher = more signal, called active from +8 up or from −8 down
Chain of NADPH oxidase 4 (Homo sapiens) (Q9NPH5 whole entry, looked up): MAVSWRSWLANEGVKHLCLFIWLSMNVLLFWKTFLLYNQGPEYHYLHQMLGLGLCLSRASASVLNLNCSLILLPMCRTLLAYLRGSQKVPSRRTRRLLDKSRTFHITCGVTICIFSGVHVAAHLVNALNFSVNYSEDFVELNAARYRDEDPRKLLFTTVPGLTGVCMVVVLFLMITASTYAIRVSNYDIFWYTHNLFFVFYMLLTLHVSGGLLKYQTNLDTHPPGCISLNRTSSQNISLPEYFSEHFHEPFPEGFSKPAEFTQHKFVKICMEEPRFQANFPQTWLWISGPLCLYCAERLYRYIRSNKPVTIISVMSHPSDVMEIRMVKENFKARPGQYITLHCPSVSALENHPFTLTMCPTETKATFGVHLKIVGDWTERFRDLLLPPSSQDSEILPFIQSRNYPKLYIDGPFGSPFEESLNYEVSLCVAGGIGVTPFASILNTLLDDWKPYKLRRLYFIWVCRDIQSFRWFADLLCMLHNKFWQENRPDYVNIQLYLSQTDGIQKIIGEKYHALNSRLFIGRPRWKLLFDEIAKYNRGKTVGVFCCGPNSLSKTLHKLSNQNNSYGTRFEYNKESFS

[10] = target: NADPH oxidase 5 (Homo sapiens) (UniProt Q96PH1); assay: compounds shifting NOX5 Amplex Red fluorescence – cell-based, HEK293-NOX5, NOX inhibitor project, primary screen (AID 1161); details: HEK293-NOX5, ionomycin, 45 min, higher = more signal
Chain of NADPH oxidase 5 (Homo sapiens) (Q96PH1 whole entry, looked up): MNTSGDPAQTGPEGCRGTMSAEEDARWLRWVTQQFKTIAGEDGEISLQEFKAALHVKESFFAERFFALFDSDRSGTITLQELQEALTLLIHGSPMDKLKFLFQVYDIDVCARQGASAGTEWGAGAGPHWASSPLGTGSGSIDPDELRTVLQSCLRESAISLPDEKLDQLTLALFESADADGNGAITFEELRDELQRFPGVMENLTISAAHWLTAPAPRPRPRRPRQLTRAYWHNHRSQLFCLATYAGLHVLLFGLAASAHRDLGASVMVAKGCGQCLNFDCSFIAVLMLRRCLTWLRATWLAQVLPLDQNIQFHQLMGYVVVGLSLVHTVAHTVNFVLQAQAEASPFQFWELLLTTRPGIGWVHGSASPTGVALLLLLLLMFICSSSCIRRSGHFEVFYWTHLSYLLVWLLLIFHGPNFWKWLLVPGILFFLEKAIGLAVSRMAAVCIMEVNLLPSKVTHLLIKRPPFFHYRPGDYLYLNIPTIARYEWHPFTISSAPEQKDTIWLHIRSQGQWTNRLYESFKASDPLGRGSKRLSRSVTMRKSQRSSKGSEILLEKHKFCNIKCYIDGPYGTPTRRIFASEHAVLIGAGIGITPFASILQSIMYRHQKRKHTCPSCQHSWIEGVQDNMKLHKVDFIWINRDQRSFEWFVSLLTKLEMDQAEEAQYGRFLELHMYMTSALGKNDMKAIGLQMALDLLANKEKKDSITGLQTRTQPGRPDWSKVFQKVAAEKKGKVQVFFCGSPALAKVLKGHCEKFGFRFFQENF

[11] = compound effects on lung adenocarcinoma cell viability – A549, calcein-AM fluorescence, 48 h, basal, profiling panel (AID 1162); details: higher = more signal; note: test concentration not given here
[12] = compound effects on differentiated 3T3-L1 adipocyte viability – cell-based, 3T3-L1 adipocytes, calcein-AM fluorescence, 48 h, basal, profiling panel (AID 1163); details: 3T3-L1 adipocytes viability, higher = more signal; note: test concentration not given here
[13] = compound effects on hepatocellular carcinoma cell viability – HepG2, calcein-AM fluorescence, 48 h, basal, profiling panel (AID 1164); details: higher = more signal; note: test concentration not given here
[14] = compound effects on multiple myeloma cell viability – MM1S, calcein-AM fluorescence, 48 h, basal, profiling panel (AID 1165); details: higher = more signal;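 note: viability of MM1S multiple myeloma cells under basal unstimulated conditions; test concentration not given here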
[15] = calcein-AM signal in unstimulated myeloma cells – cell-based, calcein-AM fluorescence, 48 h, PK04 Diversity Set, profiling panel (AID 1166); details: RPMI8226 myeloma viability, higher = more signal;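 note: cells grown under basal conditions without added stimulus; test concentration not given here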
[16] = JC-1 mitochondrial signal, unstimulated HepG2 cells – cell-based, JC-1 fluorescence, 24 h, 100 nL compound, profiling panel (AID 1167); details: HepG2 mitochondrial potential, higher = more signal; note: test concentration not given here
[17] = JC-1 mitochondrial signal, unstimulated adipocytes – cell-based, JC-1 fluorescence, 3T3-L1 adipocytes, 24 h, 100 nL compound, profiling panel (AID 1168); details: JC-1 mitochondrial fluorescence, higher = more signal, called active from +8 up or from −8 down; note: test concentration not given here
[18] = JC-1 mitochondrial signal, unstimulated myeloma cells – cell-based, JC-1 fluorescence, RPMI8226, 24 h, 100 nL compound, profiling panel (AID 1169); details: JC-1 mitochondrial potential fluorescence, higher = more signal; note: test concentration not given here
[19] = JC-1 mitochondrial signal, unstimulated MM1S myeloma – cell-based, JC-1 fluorescence, 24 h, 100 nL compound, profiling panel (AID 1170); details: MM1S mitochondrial potential, higher = more signal; note: test concentration not given here
[20] = resazurin metabolic signal in A549 cells – cell-based, resazurin fluorescence, 24 h, PK04 Diversity Set, profiling panel (AID 1171); details: A549 viability, higher = more signal, called active from +8 up or from −8 down; note: test concentration not given here

SMILES: O=C1[C@H]2[C@H]3[C@H](O)[C@H](O)CC(=NOCc4ccccc4)[C@H]3CC[C@H]2C(=O)N1Cc1ccccc1
- z-score [1]: -0.925 (inactive)
- composite z-score [2]: 0.0037
- z-score [3]: 5.58 (inactive)
- z-score [4]: 0.42 (inactive)
- z-score [5]: 0.224 (inactive)
- z-score [6]: -0.456 (inactive)
- z-score [7]: 0.741
- z-score [8]: -1.14 (inactive)
- z-score [9]: -2.92 (inactive)
- z-score [10]: -2.42
- z-score [11]: -0.85
- z-score [12]: 1.18
- z-score [13]: -0.977
- z-score [14]: -0.695
- z-score [15]: -1.69
- z-score [16]: 1.09
- z-score [17]: -0.0708 (inactive)
- z-score [18]: 0.00736
- z-score [19]: -1.48
- z-score [20]: 0.51 (inactive)

SMILES: CC(CO)N1C(=O)[C@@H]2C3C(=O)OCCC=C[C@H]3OC23C=CCN(Cn2nnc4ccccc42)C(=O)[C@@H]13 (stereo not given in full)
- z-score [1]: 0.326 (inactive) and -0.353 (inactive)
- composite z-score [2]: -0.199 and 0.241
- z-score [3]: 0.464 (inactive) and 3.04 (inactive)
- z-score [4]: -0.0088 (inactive) and 0.83 (inactive)
- z-score [5]: 0.879 (inactive) and 0.711 (inactive)
- z-score [6]: 0.163 (inactive) and 0.114 (inactive)
- z-score [7]: 0.798 and 0.483
- z-score [8]: 1.14 (inactive) and 1.44 (inactive)
- z-score [9]: 0.249 (inactive) and 0.774 (inactive)
- z-score [10]: 1.47 and 2.83
- z-score [11]: -0.515 and 0.432
- z-score [12]: -0.101 and 0.061
- z-score [13]: -0.562 and -0.713
- z-score [14]: 0.922 and -0.0987
- z-score [15]: -0.28 and 0.0829
- z-score [16]: -1.01 and -0.375
- z-score [17]: -0.259 (inactive) and -1.12 (inactive)
- z-score [18]: 0.46 and -0.0108
- z-score [19]: 0.198 and -0.363
- z-score [20]: -0.116 (inactive) and 0.785 (inactive)

SMILES: CO[C@H]1COC(=O)CC=C[C@H](C)[C@H](OC)COC(=O)[C@@H](C)COC(=O)CC=C[C@@H]1C
- z-score [1]: 0.462 (inactive) and 0.63 (inactive)
- composite z-score [2]: -0.294 and -0.193
- z-score [3]: -0.267 (inactive) and 0.565 (inactive)
- z-score [4]: -0.162 (inactive) and -0.455 (inactive)
- z-score [5]: -0.146 (inactive) and 0.4 (inactive)
- z-score [6]: -0.0153 (inactive) and 0.179 (inactive)
- z-score [7]: -0.0498 and 0.833
- z-score [8]: 0.282 (inactive) and 1.16 (inactive)
- z-score [9]: 0.201 (inactive) and 0.589 (inactive)
- z-score [10]: -0.26 and 0.25
- z-score [11]: -0.26 and 0.27
- z-score [12]: 0.0599 and 0.0256
- z-score [13]: 0.0517 and 1.24
- z-score [14]: 0.183 and 0.0455
- z-score [15]: -0.409 and 0.728
- z-score [16]: 0.152 and 1.09
- z-score [17]: -0.317 (inactive) and 0.125 (inactive)
- z-score [18]: -0.429 and 0.0879
- z-score [19]: 0.688 and 0.438
- z-score [20]: 0.211 (inactive) and -0.379 (inactive)

SMILES: COc1ccc(O[C@H]2C=C[C@@H](c3ccccc3)O[C@@H]2COC(=O)CCC(C)=NO[C@H](C)c2cn([C@H](CO)Cc3ccccc3)nn2)cc1
- z-score [1]: 0.756 (inactive) and 0.0906 (inactive)
- composite z-score [2]: 0.273 and -0.553
- z-score [3]: 14.1 (active) and 13.6 (active)
- z-score [4]: 1.6 (inactive) and 2.16 (inactive)
- z-score [5]: 2.07 (inactive) and 1.09 (inactive)
- z-score [6]: 0.711 (inactive) and 0.907 (inactive)
- z-score [7]: -0.112 and -0.835
- z-score [8]: -2.32 (inactive) and -2.14 (inactive)
- z-score [9]: 0.0167 (inactive) and -2.56 (inactive)
- z-score [10]: -1.63 and -3.66
- z-score [11]: -0.748 and -0.352
- z-score [12]: 0.498 and 0.0533
- z-score [13]: -1.06 and -0.619
- z-score [14]: -0.764 and -2.3
- z-score [15]: -2.54 and -1.69
- z-score [16]: -0.796 and -0.898
- z-score [17]: -2.62 (inactive) and -0.634 (inactive)
- z-score [18]: 0.0444 and -0.196
- z-score [19]: -0.704 and 0.182
- z-score [20]: 0.385 (inactive) and 0.277 (inactive)

SMILES: C[C@@H]1CN2[C@@H](CC[C@@H](C)[C@@H]2c2ccc(Br)cc2)C(=O)O1
- z-score [1]: -1.42 (inactive) and 0.0426 (inactive)
- composite z-score [2]: 0.0367 and -0.275
- z-score [3]: 0.169 (inactive) and -0.313 (inactive)
- z-score [4]: 0.279 (inactive) and -1.09 (inactive)
- z-score [5]: -0.425 (inactive) and -0.16 (inactive)
- z-score [6]: 0.125 (inactive) and -1.18 (inactive)
- z-score [7]: -0.0649 and 1.61
- z-score [8]: 1.55 (inactive) and -0.12 (inactive)
- z-score [9]: -1 (inactive) and 0.168 (inactive)
- z-score [10]: 0.0337 and 0.614
- z-score [11]: -0.133 and 0.551
- z-score [12]: 0.706 and 0.0322
- z-score [13]: -0.163 and 0.959
- z-score [14]: 0.248 and 0.391
- z-score [15]: -0.0928 and 0.767
- z-score [16]: 0.446 and 0.56
- z-score [17]: -0.0606 (inactive) and 0.229 (inactive)
- z-score [18]: 0.05 and 0.203
- z-score [19]: 1.26 and -0.901
- z-score [20]: 0.131 (inactive) and -1.45 (inactive)

SMILES: C=CCN(CCCC)C(=O)C1N(c2c(Cl)cccc2CO)C(=O)C2C(C(=O)O)C3C=CC21O3 (stereo not given)
- z-score [1]: -0.074 (inactive) and 2.24 (inactive)
- composite z-score [2]: -0.0544 and 0.452
- z-score [3]: 1.2 (inactive) and 1.94 (inactive)
- z-score [4]: 1.05 (inactive) and 0.871 (inactive)
- z-score [5]: 0.116 (inactive) and 0.127 (inactive)
- z-score [6]: 0.162 (inactive) and 0.432 (inactive)
- z-score [7]: -0.352 and 0.113
- z-score [8]: 0.6 (inactive) and 0.353 (inactive)
- z-score [9]: -0.381 (inactive) and -0.863 (inactive)
- z-score [10]: -0.708 and 0.0892
- z-score [11]: -0.313 and -0.498
- z-score [12]: 1.21 and 1.63
- z-score [13]: -1.25 and -0.852
- z-score [14]: 0.96 and 0.468
- z-score [15]: -0.497 and -0.251
- z-score [16]: -1.04 and -0.518
- z-score [17]: -0.291 (inactive) and 0.159 (inactive)
- z-score [18]: 0.0487 and -0.0566
- z-score [19]: 0.488 and 0.599
- z-score [20]: -0.822 (inactive) and -0.0069 (inactive)
